Results reported in PubChem BioAssay (NCATS).
Results filed as inconclusive are left out. The source made the active and inactive calls. Calls come from the whole dose curve; as a rule, active = well fitted inhibition curve with a large enough effect; inconclusive = small, poorly fitted or top-dose-only effect; inactive = no such curve, though single readings can be large or run the other way.

Target: Rap guanine nucleotide exchange factor 4 (Homo sapiens) (UniProt Q8WZA2)
Test: Confirmatory qHTS for antagonist of cAMP-regulated guanine nucleotide exchange factor 4 (EPAC2) (AID 1645885); note: nearly all actives have a fitted effect of over 25% in size
Details: EPAC2 Rap1B-BODIPY-GDP exchange fluorescence, biochemical; series mostly up to 12.7 µM; activity change, negative = inhibition: at the top concentration
% is set by controls: 0 for no effect and ±100 for the full control effect.

Rap guanine nucleotide exchange factor 4 (Homo sapiens), sequence (Q8WZA2 whole entry, looked up): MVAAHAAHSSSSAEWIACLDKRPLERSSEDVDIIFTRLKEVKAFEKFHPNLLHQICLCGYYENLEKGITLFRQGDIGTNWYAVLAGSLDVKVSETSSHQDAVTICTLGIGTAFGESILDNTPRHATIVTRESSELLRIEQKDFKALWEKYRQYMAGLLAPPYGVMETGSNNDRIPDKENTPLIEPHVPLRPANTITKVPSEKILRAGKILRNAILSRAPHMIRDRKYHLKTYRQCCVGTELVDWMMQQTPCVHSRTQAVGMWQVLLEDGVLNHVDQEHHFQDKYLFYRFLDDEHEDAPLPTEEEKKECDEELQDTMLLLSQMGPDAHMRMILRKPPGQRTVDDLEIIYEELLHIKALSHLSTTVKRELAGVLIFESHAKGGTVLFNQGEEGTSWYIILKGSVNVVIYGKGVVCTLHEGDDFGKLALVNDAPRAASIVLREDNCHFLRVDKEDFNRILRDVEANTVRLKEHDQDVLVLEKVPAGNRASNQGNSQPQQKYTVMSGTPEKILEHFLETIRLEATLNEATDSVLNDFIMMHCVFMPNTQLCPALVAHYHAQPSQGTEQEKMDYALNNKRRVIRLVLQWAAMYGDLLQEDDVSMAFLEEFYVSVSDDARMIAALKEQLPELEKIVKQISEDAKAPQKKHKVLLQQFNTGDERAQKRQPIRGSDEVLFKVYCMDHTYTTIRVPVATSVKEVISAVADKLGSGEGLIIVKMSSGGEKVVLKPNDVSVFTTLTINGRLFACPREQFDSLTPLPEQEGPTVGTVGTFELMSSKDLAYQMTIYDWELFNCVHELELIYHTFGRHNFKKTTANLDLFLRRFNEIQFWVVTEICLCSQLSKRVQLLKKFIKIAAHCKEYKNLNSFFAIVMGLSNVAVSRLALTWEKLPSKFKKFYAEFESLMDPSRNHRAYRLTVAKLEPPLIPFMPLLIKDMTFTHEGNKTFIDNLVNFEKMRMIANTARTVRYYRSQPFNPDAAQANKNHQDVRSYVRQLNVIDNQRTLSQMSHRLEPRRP

outcome, inactive:
Cc1ccc(Nc2nnc(-c3ccc(C)c(S(N)(=O)=O)c3)c3ccccc23)cc1 inactive [at 12.7 µM]
CCOC(=O)c1ccc(NC(=O)c2c(NCc3cccs3)sc3c2CCCCC3)cc1 inactive [at 12.7 µM]

Activity change, negative = inhibition, inactive:
C=CS(=O)(=O)N(Cc1ccccc1Br)[C@H](CO)CC(C)C -10.8%
CCN(C(=O)Cn1c(C(=O)OC)cc2sccc21)c1cccc(C)c1 -12.9%
Cc1ccc(-c2cc(C(=O)Nc3ccc(S(=O)(=O)Nc4onc(C)c4C)cc3)c3ccccc3n2)cc1 -17.1%
O=C(Nc1cccc(S(=O)(=O)NC2=NCCCCC2)c1)c1cc(-c2ccc(Cl)cc2)nc2ccccc12 -21.9% [at 114 µM]
CCc1ccccc1OCC(=O)NCC1COc2ccccc2O1 (stereo unspecified) 43.9% [at 114 µM]
O=C1N(Cc2ccccc2)c2ccccc2C1(O)c1c[nH]c2ccccc12 (stereo unspecified) 24.6%
Cc1[nH]n(-c2ccccc2)c(=O)c1C=Nc1ccc(S(=O)(=O)N=C(N)N)cc1 -15.5% [at 114 µM]
CCN1CCc2c(sc(NC(=O)c3cc4ccccc4cc3OC)c2C(N)=O)C1 -1.9%
COc1cccc(C(=O)Nc2cccc(C(=O)OCc3cc(=O)n4c(C)csc4n3)c2)c1 8.96%
CCc1nc2c(OCC3CCCCC3)cccn2c1N(C)C(=O)c1ccc(C)cc1 -14.9% [at 114 µM]
Fc1ccccc1C1CC(c2ccco2)=Nc2ccccc2S1 (stereo unspecified) -8.83%
O=c1[nH][nH]c(-c2ccccc2O)c1C(C[N+](=O)[O-])c1ccc(Br)cc1 (stereo unspecified) 4.11%
O=C(CSc1nc(-c2ccccc2)nc2c1Cc1ccccc1O2)Nc1ccc(C(=O)O)cc1 -4.11% [at 114 µM]
O=C(NC1(O)C(=O)c2ccccc2C1=O)c1ccc(C(F)(F)F)cc1 -20.3% [at 114 µM]
